The panel holds about 79,000 compounds, 15% with a hit somewhere; the sample as a whole holds those more often. Active and inactive are the calls of the source. Rule as the data show it: active = growth inhibition above about 70%; inactive = the rest.
Columns and labels:
[1] = NCI Yeast Anticancer Drug Screen. Data for the rad50 strain (AID 155);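 also: 0% = growth of vehicle-only cultures of the same strain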; conditions: S. cerevisiae rad50 strain growth inhibition; at 50.0 µM; stronger effect = higher value
Method in brief: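 A DNA repair-deficient yeast mutant serves as the test organism; compound-induced growth inhibition is calculated against vehicle-treated cells.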

[2] = NCI Yeast Anticancer Drug Screen. Data for the mec2-1 strain (AID 157); conditions: S. cerevisiae mec2-1 strain, at 50.0 µM, stronger effect = higher value
Method in brief: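 Strain: mec2-1 (DNA repair/cell cycle alteration). Compound exposure, then growth measured; inhibition expressed relative to vehicle.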

[3] = NCI Yeast Anticancer Drug Screen. Data for the sgs1 mgt1 strain (AID 161);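 also: 0% = growth of cultures given vehicle only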; conditions: S. cerevisiae sgs1 mgt1 strain, at 50.0 µM, stronger effect = higher value
Method in brief: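 Mutant yeast exposed to compound; growth scored against vehicle-only wells.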

[4] = NCI Yeast Anticancer Drug Screen. Data for the cln2 rad14 strain (AID 165);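 also: 0% = growth equal to vehicle treated cultures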; conditions: S. cerevisiae cln2 rad14 strain, at 50.0 µM, stronger effect = higher value
Method in brief: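 Compounds are applied to the cln2 rad14 yeast strain, and growth is then compared with that of vehicle-treated cultures to give inhibition.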

[5] = NCI Yeast Anticancer Drug Screen. Data for the bub3 strain (AID 167); conditions: S. cerevisiae bub3 mutant strain, at 50.0 µM, stronger effect = higher value
Method in brief: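 Inhibition values come from growth of compound-treated mutant yeast normalised to vehicle-treated controls.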

[6] = NCI Yeast Anticancer Drug Screen. Data for the mlh1 rad18 strain (AID 175); conditions: S. cerevisiae mlh1 rad18 strain growth inhibition; at 50.0 µM; stronger effect = higher value
Method in brief: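 Read-out is yeast growth inhibition, calculated against vehicle-only controls. The compound was applied to a strain engineered with DNA damage repair alterations.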

Measured: growth inhibition

NC(=O)OC1CCN(c2cccc(Cl)c2)C1 (configuration not stated)
inactive: [1] -8.1% | [2] -22.3% | [3] -16.1% | [4] 23.5% | [5] -18.8% | [6] 1.75%

O=C1c2ccccc2C(=O)N1CC#CCN1C(=O)c2ccccc2C1=O
inactive: [1] -6.95% | [2] -31.8% | [3] 19.6% | [4] -5.05% | [5] -2.65% | [6] -5.75%

CSc1ccc(OC(=O)Nc2cc([N+](=O)[O-])ccc2F)cc1C
inactive: [1] 16.6% | [2] 11.2% | [3] 16% | [4] 12.2% | [5] 28.8% | [6] 17.1%

Cc1cccc(C)c1NC(=O)CCC(=O)NC(N)=NC#N
inactive: [1] -33.1% | [2] -23.8% | [3] -25.7% | [4] 9.7% | [5] -23.8% | [6] -23.1%

C1CCC2(CC1)SCCS2
inactive: [1] 2% | [2] -18.4% | [3] -1.9% | [4] -48.9% | [5] -9.4% | [6] -10.4%

CC(=O)Nc1cc2cc(N=CN(C)C)ccc2oc1=O
inactive: [1] -24.9% | [2] -43.4% | [3] -16.4% | [4] -10.8% | [5] -18.1% | [6] -7.4%

C1CCN(CCC2CCNCC2)C1
inactive: [1] 5.5% | [2] -19.4% | [3] -15.1% | [4] 13.5% | [5] -1% | [6] 3.8%

CCCCCCCCCCS(C)(=O)=O
inactive: [1] -19.4% | [2] -3.95% | [3] -7.25% | [4] -16.4% | [5] -24.9% | [6] -24.6%

COC(=O)C1[C@@H](C(=O)OC)C12C=Cc1ccccc1C=C2 (some centres not stated)
inactive: [1] -33.2% | [2] -47% | [3] -50.2% | [4] 1.05% | [5] -28.6% | [6] -25.4%

CN(C)c1ccc(/C(=N\O)C(=O)O)cc1
inactive: [1] -15.2% | [2] -13.3% | [3] -2.2% | [4] -9.1% | [5] 0.1% | [6] 1.55%

CN(C)C(=O)Nc1ccc(C#N)cc1
inactive: [1] 10.1% | [2] 2.3% | [3] -13.3% | [4] -25.1% | [5] -5.15% | [6] -8.2%

NC(=O)NC(Cc1ccccc1)(C(=O)O)c1ccccc1 (configuration not stated)
inactive: [1] 6.55% | [2] 6.15% | [3] 35.9% | [4] -0.75% | [5] 24.4% | [6] 20.4%

CCN(CC)C1=CC(=O)OC1OC (configuration not stated)
inactive: [1] -9.65% | [2] 12.5% | [3] 2% | [4] 8.1% | [5] 3.05% | [6] -4.2%

Cc1ccc(C)c2c1C(=O)c1ccccc1C2(O)C#Cc1ccccc1 (configuration not stated)
inactive: [1] 27.6% | [2] 1.45% | [3] 29.4% | [4] 21.1% | [5] 31.7% | [6] 23.2%

CCOC(=O)c1cccc(OCC)c1
inactive: [1] 6.95% | [2] 18.1% | [3] -7.65% | [4] -43% | [5] 3.5% | [6] 6.7%

CC1(C)CNC(C)(C)CN1
inactive: [1] -4.45% | [2] -11.8% | [3] 4.35% | [4] 1.1% | [5] 17.5% | [6] -18%

N#CC1C2CCC(C2)C1CCCN (configuration not stated)
inactive: [1] 18.4% | [2] -8.75% | [3] 6.55% | [4] -81.9% | [5] -8.05% | [6] -13.8%

CCC(=O)OCCCC1CCCO1 (configuration not stated)
inactive: [1] 7.85% | [2] -0.55% | [3] 1.05% | [4] -9.8% | [5] 2% | [6] -2.05%

CCOC(=O)c1cc(Cl)nc(Cl)c1
inactive: [1] 6.95% | [2] -16.6% | [3] -1.8% | [4] -3.15% | [5] 4.5% | [6] -10.4%

Cc1ccc2nc(-c3ccc(N)cc3)sc2c1S(=O)(=O)O
inactive: [1] 3.3% | [2] 2.15% | [3] 6.8% | [4] 2.45% | [5] 2.3% | [6] 5.65%

COC(=O)c1c2c(cc3c1CC1(C3)Cc3cc4c(c(C(=O)OC)c3C1)CCC4)CCC2
inactive: [1] 3.25% | [2] -35.6% | [3] -3.65% | [4] -0.8% | [5] -7.85% | [6] 10.3%

CCN(CC)c1ncnc2c1cnn2C
inactive: [1] -14.8% | [2] -14.4% | [3] 8.75% | [4] 11% | [5] -15.9% | [6] -28%

CCNc1ccc(C)cc1
inactive: [1] 55.4% | [2] -4.1% | [3] 0.1% | [4] -14% | [5] -5.15% | [6] 33.5%

COc1cc(Nc2nc3ccccc3nc2C(=O)O)cc(OC)c1OC
inactive: [1] -26.2% | [2] -9.45% | [3] -16.1% | [4] 2.5% | [5] 16.9% | [6] -45.4%

COc1cc2cc(-c3ccc(Cl)c(Cl)c3)[n+](C)cc2cc1OC
inactive: [1] 36% | [2] 20.1% | [3] 35.3% | [4] 21.6% | [5] -3.55% | [6] 13.7%

COC(=O)N/N=C/c1cccc(C)n1
inactive: [1] -5.55% | [2] 2.05% | [3] -4.55% | [4] 0.7% | [5] -5.25% | [6] -11.6%

CCCCCN(CCCCC)C(=S)[S-].CCCCCN(CCCCC)C(=S)[S-].[Zn]
inactive: [2] 53.6% | [4] 46.4% | [5] 42.1% | [6] 60.8%
active: [1] 72.7% | [3] 72.1%

NC(=O)/N=C/NC(N)=O
inactive: [1] 21.6% | [2] -14.3% | [3] 21.8% | [4] -5.3% | [5] -24.5% | [6] 2.65%

CCCN(CCN(CC)CC)C(=O)N(CC)CC
inactive: [1] -11% | [2] 14.3% | [3] 3.2% | [4] -19.1% | [5] 6.35% | [6] -17.6%

NC(=O)NC(=S)NC(=O)c1ccccc1
inactive: [1] -2.95% | [2] 0.95% | [3] -2.95% | [4] -33.5% | [5] -28.8% | [6] -7%

O=c1cc(CO)oc2c3c(cc(O)c12)OCC(COC1OC(CO)C(O)C(O)C1O)=CC3 (configuration not stated)
inactive: [1] -1.25% | [2] -8.75% | [3] -1.75% | [4] -13.9% | [5] -0.55% | [6] -0.9%

Cc1c(-c2ccccc2)nnn1-c1ccc(F)cc1F
inactive: [1] 1.7% | [2] -28.8% | [3] 13.4% | [4] -10.6% | [5] 20.8% | [6] -9.35%

ClC(c1ccccc1)(c1ccccc1)C(Cl)(c1ccccc1)c1ccccc1
inactive: [1] 45.9% | [2] 5.05% | [3] 24.1% | [4] 11.8% | [5] 4.6% | [6] 26.9%

N#CC1(c2ccc(Cl)cc2)CCC1
inactive: [1] 11.7% | [2] 6.15% | [3] 19.8% | [4] 19.9% | [5] 27.5% | [6] 8.6%

CCCCCCCCCCCCCCCC[N+]1(C)CCC[N+](C)(CCCCCCCCCCCCCCCC)CC1 (configuration not stated)
inactive: [1] -5.25% | [2] -21% | [3] -2.65% | [4] -22.6% | [5] -8.4% | [6] -0.1%

CCCCCCCCCCCCCCCCCCNC(=S)N(C)C
inactive: [1] 18.8% | [2] 0.2% | [3] 8.1% | [4] 1.25% | [5] 38.6% | [6] 5.05%

CC1=C(C#N)C(=N)OC1(C)C1CC(=O)C=CC1=O (configuration not stated)
inactive: [1] -11.5% | [2] 27.4% | [3] 7.9% | [4] 20.5% | [5] 4.55% | [6] 4.6%

O=C(NC(=S)Nc1ccc(Cl)cc1C(=O)c1ccccc1)c1ccc(Cl)cc1Cl
active: [4] 74.4%
inactive: [1] -32% | [2] 6.9% | [3] -8.45% | [5] -3.05% | [6] -1.15%

CC(C)=CCC/C(C)=C/C=O
inactive: [1] 9.1% | [2] 2.95% | [3] 5.1% | [4] 9.6% | [5] 7.95% | [6] 8.4%

COc1ccc(/C=C/C(=O)c2sc(NC(=S)NC(=O)c3ccccc3F)nc2C)cc1OC
inactive: [1] 21.1% | [2] 8.5% | [3] 37.6% | [4] 30.1% | [5] 30.9% | [6] 22.9%

N#CCc1ccc(C(C#N)C(=O)CCC(=O)C(C#N)c2ccc(CC#N)cc2)cc1 (configuration not stated)
inactive: [1] 11.7% | [2] 11.3% | [3] -13.1% | [4] 34.1% | [5] -0.3% | [6] 22.1%

Nc1ccc(Nc2cc(=O)[nH]c(=O)[nH]2)cc1Cl
inactive: [1] 5.8% | [2] 6.6% | [3] 14.1% | [4] 6.2% | [5] -3.2% | [6] -20.8%

Reference: PubChem BioAssay (NCI)
